From PubChem BioAssay (NCATS)
Inconclusive results are not listed. The source made the active and inactive calls. Calls come from the whole dose curve; as a rule, active = well fitted inhibition curve with a large enough effect; inconclusive = small, poorly fitted or top-dose-only effect; inactive = no such curve, though single readings can be large or run the other way.

Assay: BET inhibitor-based combinations targeting novel dependencies in MECOM-rearranged (r) AML: SET-2 cell line (AID 2202231); note: nearly all actives have a fitted effect of over 35% in size;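 for viability: plate controls were DMSO treated cells for no effect and wells without cells for full effect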
Details: SET-2 AML cells viability, CellTiter-Glo luminescence, 48 h; viability: stronger effect = lower value, concentration not given here
Method in brief: (§1)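 A 48 hr incubation preceded viability reading by CellTiter-Glo, with 15 min room-temperature development. Dose series had 11 points; normalization used DMSO and empty wells; AUC was computed and mean-centered per line as Z-AUC.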
Potency is the fitted concentration of half-maximal effect.

| SMILES | Potency | viability |
| --- | --- | --- |
| OCCN1CCN(CCCN2c3ccccc3Sc3ccc(C(F)(F)F)cc32)CC1 | 20.9 µM (active) |  |
| Nc1nc2ccc(OC(F)(F)F)cc2s1 |  | 89.4% (inactive) |
| O=C(CCN1CCN(C(=O)OCc2cc(Cl)cc(Cl)c2)CC1)c1ccc2[nH]c(=O)oc2c1 |  | 95.2% (inactive) |
| CN1CCN(CCCN2c3ccccc3Sc3ccc(C(F)(F)F)cc32)CC1 | 16.6 µM (active) |  |
| Clc1ccc(C(c2ccccc2Cl)C(Cl)Cl)cc1 (stereo unspecified) |  | 70.3% (inactive) |
| OC[C@H]1O[C@@H](n2cnc3c2NC=NC[C@H]3O)C[C@@H]1O |  | 108% (inactive) |
| Nc1c2c(nc3ccccc13)CCCC2 |  | 102% (inactive) |
| O=c1c(O)c(-c2ccc(O)c(O)c2)oc2cc(O)cc(O)c12 |  | 113% (inactive) |
| O=C(Nc1nc2ccccc2n1CCN1CCOCC1)c1cccc([N+](=O)[O-])c1 |  | 112% (inactive) |
| Cc1cccc(-c2[nH]ncc2-c2ccc3ncccc3n2)n1 |  | 105% (inactive) |
| NC(=O)c1ccc2[nH]ccc2c1 |  | 107% (inactive) |

Assay: BET inhibitor-based combinations targeting novel dependencies in MECOM-rearranged (r) AML: OCI-AML3 cell line (AID 2202232); note: nearly all actives have a fitted effect of over 35% in size;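 for viability (% of control): plate controls were DMSO vehicle wells for no effect and wells without cells for full effect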
Details: CellTiter-Glo luminescence, 48 h; Potency: OCI-AML3 viability; series mostly up to 46 µM; viability (% of control): at the top concentration
Method in brief: as §1

| SMILES | Potency | viability (% of control) |
| --- | --- | --- |
| OCCN1CCN(CCCN2c3ccccc3Sc3ccc(C(F)(F)F)cc32)CC1 | 18.6 µM (active) |  |
| Nc1nc2ccc(OC(F)(F)F)cc2s1 | 20.9 µM (active) |  |
| O=C(CCN1CCN(C(=O)OCc2cc(Cl)cc(Cl)c2)CC1)c1ccc2[nH]c(=O)oc2c1 | 18.6 µM (active) |  |
| CN1CCN(CCCN2c3ccccc3Sc3ccc(C(F)(F)F)cc32)CC1 | 16.6 µM (active) |  |
| Clc1ccc(C(c2ccccc2Cl)C(Cl)Cl)cc1 (stereo unspecified) |  | 83.7% (inactive) |
| OC[C@H]1O[C@@H](n2cnc3c2NC=NC[C@H]3O)C[C@@H]1O |  | 113% (inactive) |
| O=c1c(O)c(-c2ccc(O)c(O)c2)oc2cc(O)cc(O)c12 |  | 118% (inactive) |
| Cc1cccc(-c2[nH]ncc2-c2ccc3ncccc3n2)n1 |  | 118% (inactive) |
| NC(=O)c1ccc2[nH]ccc2c1 |  | 77.9% (inactive) |
| Oc1ccc(/C=C/c2cc(O)cc(O)c2)cc1 | 14.8 µM (active) |  |

Assay: BET inhibitor-based combinations targeting novel dependencies in MECOM-rearranged (r) AML: MV-4-11 cell line (AID 2202233); note: nearly all actives have a fitted effect of over 45% in size;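 for viability, % of control: plate controls were DMSO for no effect and blank wells for full effect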
Details: MV-4-11 AML viability, CellTiter-Glo luminescence, 48 h; series mostly up to 46 µM; viability, % of control: at the top concentration
Method in brief: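 Each compound is tested in an 11-point concentration series against 500 seeded cells/well for 48 hr. The luminescent viability signal is normalized to DMSO and blank wells, then reduced to AUC and a cell-line-centred Z-AUC.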

| SMILES | viability, % of control | Potency |
| --- | --- | --- |
| NC(CO)C(=O)NNCc1ccc(O)c(O)c1O (stereo unspecified) | 121% (inactive) |  |
| OCCN1CCN(CCCN2c3ccccc3Sc3ccc(C(F)(F)F)cc32)CC1 |  | 18.6 µM (active) |
| Nc1nc2ccc(OC(F)(F)F)cc2s1 |  | 23.5 µM (active) |
| O=C(CCN1CCN(C(=O)OCc2cc(Cl)cc(Cl)c2)CC1)c1ccc2[nH]c(=O)oc2c1 |  | 26.3 µM (active) |
| CN1CCN(CCCN2c3ccccc3Sc3ccc(C(F)(F)F)cc32)CC1 |  | 20.9 µM (active) |
| OC[C@H]1O[C@@H](n2cnc3c2NC=NC[C@H]3O)C[C@@H]1O | 113% (inactive) |  |
| NC(=NCc1ccccc1)NC(=O)c1nc(Cl)c(N)nc1N |  | 5.25 µM (active) |
| Cc1cccc(-c2[nH]ncc2-c2ccc3ncccc3n2)n1 | 106% (inactive) |  |
| NC(=O)c1ccc2[nH]ccc2c1 | 81.5% (inactive) |  |
| Oc1ccc(/C=C/c2cc(O)cc(O)c2)cc1 |  | 16.6 µM (active) |
